Some test systems named below: NLK; PAK1; PAK2; PAK3; PAK4; PAK6; PAK7; PDGFRA; PDGFRB; PDPK1; PFTAIRE2; PHKG1; PHKG2; PIK3C2B.
What all share (conditions): concentration: 1 μM,replicates: in singlicate; n = 1
The next test has as its system T1, NIM1.
T1 construct: gene MGC42105

The subject of the next test is T2, OSR1.
T2 construct: gene OXSR1

In the next test the test system is T3, PCTK1.
T3 construct: gene CDK16

The next test deals with T4, PCTK2.
T4 construct: gene CDK17

Another test deals with T5, PCTK3.
T5 construct: gene CDK18

The subject of another test is T6, PFTK1.
T6 construct: gene CDK14

We go through seven compounds from article PMC5540273 (PLoS ONE, 2017).
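Also: KINOMEscan kinase panel screen.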

In the case of `O=C(NOCC1CC1)c1cc(Br)c(F)c(F)c1Nc1ccc(I)cc1Cl`, the “%Inh” value worked out at 25% in the test with NIM1; 0% with NLK; 0% with OSR1; 2% in the test with PAK1; 12% in the test with PAK2; 16% in the test on PAK3. For the same compound, the “%Inh” value in the test on PAK4, in the test with PAK6, in the test on PAK7, in the test with PCTK1, in the test on PCTK2 and in the test on PCTK3 was 0% throughout. Besides, the “%Inh” value is reported as 0% in the test on PDGFRA; 13% with PDGFRB; 9% in the test with PDPK1; 0% in the test with PFTAIRE2; 0% in the test with PFTK1; 0% in the test on PHKG1. Besides, the “%Inh” value with PHKG2 and in the test with PIK3C2B was 0% in each case.
In the case of `Cc1n[nH]c2cc(Nc3ccnc(Nc4cccc(CN5CCOCC5)c4)n3)ccc12` [GW682569], the “%Inh” value is 22% in the test with NIM1; 18% in the test with NLK; 0% in the test on OSR1; 0% in the test with PAK1; 0% in the test on PAK2; 0% with PAK3. In addition, the “%Inh” value worked out at 2% in the test with PAK4; 1% in the test with PAK6; 20% with PAK7; 0% in the test on PCTK1; 12% with PCTK2; 8% in the test with PCTK3. Moreover, the “%Inh” value came out at 75% in the test with PDGFRA; 95.4% in the test on PDGFRB; 0% in the test with PDPK1; 7% in the test with PFTAIRE2; 20% in the test with PFTK1; 0% in the test with PHKG1. For the same compound, the “%Inh” value with PHKG2 and with PIK3C2B was 0% throughout.
For `CCn1c(-c2nonc2N)nc2cncc(Br)c21` [SB-738004], the “%Inh” value in the test with NIM1 is given as 37%; with NLK, 22%; with OSR1, 0%; with PAK1, 0%; with PAK2 it was 16%; with PAK3, 1%. Besides, the “%Inh” value is given as 7% in the test on PAK4; 15% in the test on PAK6; 32% in the test on PAK7; 0% in the test with PCTK1; 14% with PCTK2; 6% in the test on PCTK3. In addition, the “%Inh” value stood at 50% in the test with PDGFRA; 18% with PDGFRB; 6% in the test with PDPK1; 10% in the test on PFTAIRE2; 25% in the test on PFTK1; 0% in the test on PHKG1. Moreover, the “%Inh” value in the test with PHKG2 and in the test with PIK3C2B was 0% each time.
Take `Cn1ccc2ncnc(Oc3ccc(NC(=O)Nc4cc(C(C)(C)C)on4)c(Cl)c3)c21`: the “%Inh” value in the test on NIM1 came out at 0%; with NLK it was 67%; with OSR1, 20%; with PAK1 it was 20%; with PAK2 it was 23%; with PAK3 it was 46%. The “%Inh” value stood at 8% in the test with PAK4; 1% in the test with PAK6; 0% in the test on PAK7; 27% in the test with PCTK1; 8% in the test on PCTK2; 7% in the test with PCTK3. Moreover, the “%Inh” value with PDGFRA is reported as 98.9%; with PDGFRB it was 100%; in the test with PDPK1, 0%; in the test on PFTAIRE2, 9%; in the test with PFTK1, 0%; in the test on PHKG1 it was 3%. In addition, the “%Inh” value turned out to be 9% in the test with PHKG2 and 7% in the test with PIK3C2B.
Take `COC(=O)c1cccc(NC(=O)NC2CCN(c3ccnc(Nc4cc(OC)c(OC)c(OC)c4)n3)C2)c1` (centres unmarked) [GSK1379767]: the “%Inh” value with NIM1 was found to be 40%; in the test with NLK, 32%; in the test on OSR1, 0%; in the test on PAK1, 10%; in the test on PAK2, 0%; with PAK3, 18%. In addition, the “%Inh” value amounted to 5% with PAK4; 0% in the test with PAK6; 18% in the test with PAK7; 0% with PCTK1; 24% in the test on PCTK2; 0% with PCTK3. The “%Inh” value turned out to be 6% in the test on PDGFRA; 65% with PDGFRB; 0% with PDPK1; 0% in the test on PFTAIRE2; 20% in the test on PFTK1; 10% in the test on PHKG1. Besides, the entries for the “%Inh” value with PHKG2 and in the test on PIK3C2B were 2% and 0%, respectively.
Regarding `C[C@@H](Oc1cc(-n2cnc3cc(-c4ccncc4)ccc32)sc1C(N)=O)c1ccccc1Cl` [GSK479719], the “%Inh” value with NIM1 turned out to be 51%; in the test on NLK, 0%; with OSR1, 18%; in the test on PAK1, 21%; in the test with PAK2, 22%; in the test on PAK3 it was 27%. Further, the “%Inh” value in the test with PAK4 was 0%; in the test on PAK6, 5%; in the test on PAK7, 94.2%; in the test on PCTK1 it was 1%; in the test on PCTK2 it was 0%; in the test with PCTK3, 15%. Moreover, the “%Inh” value in the test with PDGFRA amounted to 67%; with PDGFRB it was 95.1%; with PDPK1, 40%; in the test with PFTAIRE2, 17%; in the test on PFTK1, 18%; with PHKG1, 0%. The results for the “%Inh” value with PHKG2 and with PIK3C2B were 16% and 0%, respectively.
`O=C1NCCc2[nH]c(-c3ccncc3)cc21`: the “%Inh” value in the test on NIM1 was 45%; in the test with NLK, 22%; in the test with OSR1, 3%; with PAK1, 38%; in the test with PAK2, 40%; with PAK3, 42%. For the same compound, the “%Inh” value in the test on PAK4 is recorded as 14%; with PAK6, 17%; in the test with PAK7, 0%; in the test with PCTK1, 0%; in the test with PCTK2 it was 0%; in the test with PCTK3 it was 1%. Moreover, the “%Inh” value with PDGFRA was 27%; in the test with PDGFRB it was 17%; with PDPK1, 0%; in the test on PFTAIRE2, 0%; in the test on PFTK1 it was 0%; with PHKG1 it was 0%. For the same compound, the entries for the “%Inh” value in the test on PHKG2 and in the test on PIK3C2B were 14% and 21%, respectively.
